Data from PubChem BioAssay (NCATS).
Results filed as inconclusive are left out. Activity calls are given as the source filed them. Unless noted, calls come from the whole dose curve; as a rule, active = well fitted curve in the direction sought with a large enough effect; inconclusive = small, poorly fitted or top-dose-only effect, or another doubt; inactive = no such curve, though single readings can be large; an effect the other way counts as inactive or inconclusive.

How the values were obtained:
[1] = qHTS Assay for Lipid Storage Modulators (AID 1519; calls by dose curve; for activity change, negative = inhibition: % is set by controls: 0 for no effect and ±100 for the full control effect); conditions: Drosophila S3 cells, BODIPY lipid droplet/cell ratio, laser cytometry, cells loaded with oleic acid
How it was run: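 Cells seeded at 5,000 per well were treated with compounds over a concentration series and loaded with oleic acid (400 uM, as added). Lipid droplet fluorescence (488 nm excitation, 500-530 nm channel) was read by laser-scanning cytometry and normalized to 20 uM Triacsin C.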

[2] = molecular target: DNA repair nuclease/redox regulator APEX1 (Homo sapiens) (UniProt P27695); test: qHTS Validation Assay for Inhibitors of the Human Apurinic/apyrimidinic Endonuclease 1 (APE1) (AID 1705;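 note: TAMRA fluorescence gain over two minutes as APE1 cuts a quenched THF abasic duplex; % is set by controls: 0 for no effect and ±100 for the full control effect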)
DNA repair nuclease/redox regulator APEX1 (Homo sapiens), sequence (P27695 whole entry, looked up): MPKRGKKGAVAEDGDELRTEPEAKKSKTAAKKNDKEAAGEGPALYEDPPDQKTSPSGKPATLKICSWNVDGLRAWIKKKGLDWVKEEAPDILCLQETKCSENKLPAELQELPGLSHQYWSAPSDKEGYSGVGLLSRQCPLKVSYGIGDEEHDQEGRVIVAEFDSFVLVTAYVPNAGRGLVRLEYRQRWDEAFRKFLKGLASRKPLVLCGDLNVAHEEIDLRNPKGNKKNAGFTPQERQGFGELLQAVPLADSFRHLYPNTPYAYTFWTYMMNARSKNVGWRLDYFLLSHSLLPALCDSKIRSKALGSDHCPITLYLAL
How it was run: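 qHTS, 1536-well. APE1 + cpd 15 min RT → 50 nM TAMRA/BHQ-2 THF-abasic dsDNA substrate → kinetic fluorescence, 3 reads/60 s; delta(read3−read1) = reaction progress. No-enzyme buffer = negative control.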

[3] = Counterscreen for APE1 Inhibitors: Fluorescent Dye Displacement Validation Assay (AID 1707);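 note: plate controls were ThO with dsDNA and no compound for no effect and ThO without dsDNA for full effect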
How it was run: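 Endpoint fluorescence read at 480 nm excitation / 540 nm emission; DNA-binding compounds lower signal by displacing 250 nM Thiazole Orange from 50 nM dsDNA containing a tetrahydrofuran abasic site, Tris-HCl pH7.5 buffer with NaCl and MgCl2.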

[4] = molecular target: Endonuclease 4 (Escherichia coli (strain K12)) (UniProt P0A6C1); test: Counterscreen for APE1 Inhibitors: qHTS Validation Assay for Inhibitors of Endonuclease IV (AID 1708); note: % is set by controls: 0 for no effect and ±100 for the full control effect
How it was run: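 The reaction buffer contained 50 mM Tris-HCl pH 7.5, 50 mM NaCl, 2 mM MgCl2, 1 mM DTT and 0.01% Tween-20. Incision of a 50 nM fluorophore/quencher THF substrate by 2 nM enzyme was measured kinetically.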

[5] = qHTS for differential inhibitors of proliferation of Plasmodium falciparum line 7G8 (AID 1815);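 note: potency is the fitted concentration of half-maximal effect; parasite growth measured after three days of incubation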
[6] = qHTS for differential inhibitors of proliferation of Plasmodium falciparum line GB4 (AID 1816); conditions: Potency: Plasmodium falciparum GB4 proliferation inhibition;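 note: potency is the fitted concentration of half-maximal effect; parasite growth measured after 72 h incubation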
[7] = qHTS for differential inhibitors of proliferation of Plasmodium falciparum line 3D7 (AID 1876); note: potency is the fitted concentration of half-maximal effect
[8] = qHTS for differential inhibitors of proliferation of Plasmodium falciparum line Dd2 (AID 1882); conditions: Potency: Plasmodium falciparum Dd2 proliferation inhibition; note: potency is the fitted concentration of half-maximal effect; nearly all actives have a fitted effect of over 65% in size
How it was run: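 RBC culture, 0.3% parasitemia / 2.5% Hct final; cpd added by pin tool in DMSO; 72 h, 37 C, 5% CO2; lysis buffer + SYBR Green I, o/n RT dark; FI 485/535; norm. to artemisinin 0.29 uM and DMSO.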

[9] = qHTS for differential inhibitors of proliferation of Plasmodium falciparum line W2 (AID 1883); conditions: Potency: Plasmodium falciparum W2 proliferation inhibition;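 note: potency is the fitted concentration of half-maximal effect; parasites grown with compound for 72 h before lysis and staining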
[10] = molecular target: ATP-dependent DNA helicase Q1 (Homo sapiens) (UniProt P46063); test: qHTS Validation Assay for Inhibitors of RecQ-Like Dna Helicase 1 (RECQ1) (AID 2353);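 note: plate controls were DMSO vehicle for no effect and enzyme-free control for full effect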
ATP-dependent DNA helicase Q1 (Homo sapiens), sequence (P46063 whole entry, looked up): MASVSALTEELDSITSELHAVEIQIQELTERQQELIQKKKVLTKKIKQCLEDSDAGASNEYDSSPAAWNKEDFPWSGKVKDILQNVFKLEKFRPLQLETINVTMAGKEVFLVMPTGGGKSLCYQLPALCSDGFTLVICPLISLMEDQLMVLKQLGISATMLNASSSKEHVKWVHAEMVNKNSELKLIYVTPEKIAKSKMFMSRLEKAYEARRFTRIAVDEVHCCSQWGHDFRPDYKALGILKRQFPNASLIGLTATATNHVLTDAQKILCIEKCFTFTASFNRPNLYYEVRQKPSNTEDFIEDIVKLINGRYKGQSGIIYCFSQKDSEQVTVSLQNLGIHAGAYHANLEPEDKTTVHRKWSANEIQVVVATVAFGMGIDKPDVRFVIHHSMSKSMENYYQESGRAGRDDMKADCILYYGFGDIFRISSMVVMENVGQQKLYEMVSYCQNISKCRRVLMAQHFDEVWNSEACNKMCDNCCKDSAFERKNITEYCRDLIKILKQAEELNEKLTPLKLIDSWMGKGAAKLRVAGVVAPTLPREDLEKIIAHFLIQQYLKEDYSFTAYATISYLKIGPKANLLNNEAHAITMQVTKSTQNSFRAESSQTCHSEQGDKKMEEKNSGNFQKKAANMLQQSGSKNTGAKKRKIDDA
How it was run: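 RECQ1T1 50 nM; forked duplex (20 bp + 30-nt ss tails) 200 nM, ATP 2 mM final; pH 8.0, 2 mM MgCl2, 2.5 ug/ml poly(dI-dC); 15 min compound preincubation; discontinuous kinetic read over 2 h at RT.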

[11] = molecular target: RecQ-like DNA helicase BLM (Homo sapiens) (UniProt P54132); test: qHTS Validation Assay for Inhibitors of Bloom's syndrome helicase (BLM) (AID 2364);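 note: plate controls were DMSO vehicle for no effect and enzyme-free control for full effect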
How it was run: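 Forked 20-bp duplex substrate (200 nM, TAMRA/BHQ-2) plus 2 mM ATP added after 15 min compound preincubation with 50 nM enzyme, pH 8.0, poly(dI-dC) 2.5 ug/ml. Strand separation followed by fluorescence (525/598 nm) over 2 h, normalized to enzyme-free and DMSO controls.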

[12] = Quantitative high throughput screen for delayed death inhibitors of the malarial parasite plastid, 96 hour incubation (AID 488745);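 note: luciferase-expressing P. falciparum in erythrocytes at 2% hematocrit and 0.1% parasitemia; % is set by controls: 0 for no effect and ±100 for the full control effect; nearly all actives have a fitted effect of over 70% in size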
How it was run: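 Luciferase-expressing P. falciparum, infected RBCs 2% Hct/0.1% parasitemia (final); 96 h cpd exposure, 37 C, 5% CO2; RPMI 1640 + 0.5% Albumax, bicarbonate, gentamycin. Readout: luminescence loss = growth inhibition.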

[13] = molecular target: Thyrotropin receptor (Homo sapiens) (UniProt P16473); test: qHTS Assay for Antagonists of the Thyroid Stimulating Hormone Receptor (AID 488980); note: 0% is about no effect
Thyrotropin receptor (Homo sapiens), sequence (P16473 whole entry, looked up): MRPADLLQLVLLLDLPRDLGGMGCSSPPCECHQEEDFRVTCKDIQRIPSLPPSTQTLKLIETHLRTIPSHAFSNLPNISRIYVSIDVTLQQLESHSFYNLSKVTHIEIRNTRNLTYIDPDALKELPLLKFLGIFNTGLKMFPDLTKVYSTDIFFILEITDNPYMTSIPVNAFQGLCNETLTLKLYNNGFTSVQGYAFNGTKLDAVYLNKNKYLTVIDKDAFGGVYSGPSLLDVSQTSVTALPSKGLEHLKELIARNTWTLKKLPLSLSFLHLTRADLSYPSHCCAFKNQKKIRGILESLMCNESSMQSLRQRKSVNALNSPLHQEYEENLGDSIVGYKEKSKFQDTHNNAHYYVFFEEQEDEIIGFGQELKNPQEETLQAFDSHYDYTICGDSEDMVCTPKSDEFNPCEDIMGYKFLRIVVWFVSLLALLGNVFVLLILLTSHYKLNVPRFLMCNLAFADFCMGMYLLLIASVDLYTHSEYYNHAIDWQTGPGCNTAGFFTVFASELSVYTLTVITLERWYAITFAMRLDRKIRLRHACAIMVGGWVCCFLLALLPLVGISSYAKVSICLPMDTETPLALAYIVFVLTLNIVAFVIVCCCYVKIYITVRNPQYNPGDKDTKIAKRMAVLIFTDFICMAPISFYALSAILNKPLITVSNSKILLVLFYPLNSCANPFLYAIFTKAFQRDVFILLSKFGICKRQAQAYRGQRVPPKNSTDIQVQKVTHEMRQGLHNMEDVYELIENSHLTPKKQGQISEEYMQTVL
How it was run: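 Readout is cAMP by HTRF competition between cellular cAMP and cAMP-d2 for a cryptate-labelled antibody. Antagonism was assessed in TSHR-transfected HEK293 cells stimulated with 4 nM TSH (EC80, final) in the presence of RO 20-1724.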

[14] = molecular target: Galactokinase (Homo sapiens) (UniProt P51570); test: qHTS Validation Assay for Inhibitors of Human Galactokinase (GALK) (AID 493189); note: 0% is about no effect
Galactokinase (Homo sapiens), sequence (P51570 whole entry, looked up): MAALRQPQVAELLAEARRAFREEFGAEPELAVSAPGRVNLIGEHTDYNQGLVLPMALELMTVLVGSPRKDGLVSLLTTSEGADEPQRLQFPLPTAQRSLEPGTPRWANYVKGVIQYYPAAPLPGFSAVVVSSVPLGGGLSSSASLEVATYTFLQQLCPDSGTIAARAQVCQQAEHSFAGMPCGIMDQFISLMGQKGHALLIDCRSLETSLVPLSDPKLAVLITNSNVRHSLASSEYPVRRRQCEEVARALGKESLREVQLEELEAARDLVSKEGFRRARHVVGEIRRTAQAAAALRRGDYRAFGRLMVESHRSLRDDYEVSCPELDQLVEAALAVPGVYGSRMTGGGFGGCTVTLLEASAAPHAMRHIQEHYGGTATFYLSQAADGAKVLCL
How it was run: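 5 nM GALK / 100 uM galactose / 35 uM ATP, 20 mM HEPES pH8.0, 5 mM MgCl2, 60 mM NaCl, 1 mM DTT, 0.01% BSA (final). RT 1 h; Kinase-Glo Plus luminescence.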

[15] = Validation screen for small molecules that induce DNA re-replication in SW480 colon adenocarcinoma cells (AID 504364); note: 0% is about no effect
How it was run: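 Read-out: total Hoechst intensity of nuclei by fluorescence scanning imager; hits raise the fraction of nuclei with elevated DNA content. Cells received compound for 48 hr at 37 C before a 40 min stain.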

[16] = molecular target: Voltage-gated inwardly rectifying potassium channel KCNH2 (Homo sapiens) (UniProt Q12809); test: qHTS Assay for Small Molecule Inhibitors of the Human hERG Channel Activity (AID 588834);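 note: potency is the fitted concentration of half-maximal effect; lower thallium flux fluorescence means stronger hERG block; nearly all actives have a fitted effect of over 50% in size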
Voltage-gated inwardly rectifying potassium channel KCNH2 (Homo sapiens), sequence (Q12809 whole entry, looked up): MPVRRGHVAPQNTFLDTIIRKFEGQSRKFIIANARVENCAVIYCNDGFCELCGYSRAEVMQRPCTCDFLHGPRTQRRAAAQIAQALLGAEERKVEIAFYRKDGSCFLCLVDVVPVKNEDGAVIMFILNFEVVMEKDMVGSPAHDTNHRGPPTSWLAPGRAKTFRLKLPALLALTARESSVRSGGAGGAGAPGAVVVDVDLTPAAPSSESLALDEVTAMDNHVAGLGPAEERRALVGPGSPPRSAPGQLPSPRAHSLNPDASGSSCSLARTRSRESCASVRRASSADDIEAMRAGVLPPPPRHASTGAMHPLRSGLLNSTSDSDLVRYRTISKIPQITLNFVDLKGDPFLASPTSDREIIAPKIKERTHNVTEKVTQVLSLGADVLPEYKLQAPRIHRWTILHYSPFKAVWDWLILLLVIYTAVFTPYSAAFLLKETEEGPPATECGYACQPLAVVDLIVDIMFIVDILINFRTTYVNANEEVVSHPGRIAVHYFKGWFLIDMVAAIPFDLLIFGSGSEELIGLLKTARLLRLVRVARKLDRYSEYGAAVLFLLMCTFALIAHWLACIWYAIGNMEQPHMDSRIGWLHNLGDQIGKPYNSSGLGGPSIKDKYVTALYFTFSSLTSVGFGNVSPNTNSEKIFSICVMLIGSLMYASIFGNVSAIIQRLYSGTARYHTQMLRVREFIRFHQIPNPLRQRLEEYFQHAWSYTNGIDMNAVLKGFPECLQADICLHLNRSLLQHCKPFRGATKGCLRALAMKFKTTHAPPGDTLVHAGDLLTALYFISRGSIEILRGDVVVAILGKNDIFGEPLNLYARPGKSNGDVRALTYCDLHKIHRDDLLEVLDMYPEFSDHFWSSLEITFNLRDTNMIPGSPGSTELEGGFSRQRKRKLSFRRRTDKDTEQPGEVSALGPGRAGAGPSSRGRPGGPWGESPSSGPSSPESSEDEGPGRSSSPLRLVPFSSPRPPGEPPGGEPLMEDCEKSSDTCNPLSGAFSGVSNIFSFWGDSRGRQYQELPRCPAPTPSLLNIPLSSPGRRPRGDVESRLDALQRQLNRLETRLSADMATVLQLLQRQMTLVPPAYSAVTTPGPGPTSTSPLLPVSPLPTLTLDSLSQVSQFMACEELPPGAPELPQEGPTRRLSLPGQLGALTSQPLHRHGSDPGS
How it was run: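 Step 1: BacMam hERG transduction of U2OS, 4 hrs RT. Step 2: overnight 37 °C, plate 2000 cells/well, 4 hr. Step 3: FluxOR load, compound 10 min, stimulate, read fluorescence.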

[17] = P-glycoprotein substrates identified in KB-3-1 adenocarcinoma cell line, qHTS therapeutic library screen (AID 1346986); note: nearly all actives have a fitted effect of over 60% in size;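 note: potency is the fitted concentration of half-maximal effect; potency is for cytotoxicity meaning loss of cell viability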
How it was run: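 Dose-response cytotoxicity, KB-3-1 vs P-gp-high KB-8-5-11, no colchicine in assay medium. Read: CellTiter-Glo at 72 h.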

[18] = test system: Zika virus NS2B-NS3 protease; test: Primary screen GU AMC qHTS for Zika virus inhibitors (AID 1347154);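 note: 0% = no-inhibitor control and -100% = no-enzyme control; nearly all actives have a fitted effect of over 70% in size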
How it was run: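 Fluorogenic AMC-substrate cleavage by noncovalent NS2B-NS3 protease complex (25 nM, pH 8.0 Tris buffer with Tween 20) followed for 15 minutes at room temperature (~20% conversion). Percent inhibition from ex340/em450 signal change, fitted by 4-parameter Hill equation.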

[19] = qHTS to identify inhibitors of the type 1 interferon - major histocompatibility complex class I in skeletal muscle: primary screen against the NCATS Mechanism Interrogation Plate v5.0 (MIPE) Libary (AID 1347411);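 note: plate controls were vehicle for no effect and reference inhibitor for full effect; nearly all actives have a fitted effect of over 65% in size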
How it was run: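 HLA-B HiBit myoblasts, dexamethasone-free medium + 4 ng/ml IFN-b, 24 h compound, 11-pt 1:3 from 46 uM final. Readout: Nano-Glo HiBiT lytic luminescence after 10 min lysis, RT.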

[20] = molecular target: Cytochrome P450 2D6 (Homo sapiens) (UniProt P10635); test: Cytochrome P450 family 2 subfamily D member 6 (CYP2D6) small molecule antagonists: luciferase biochemical (cell-free) qHTS assay (AID 1645840; active = well fitted curve in the direction sought with a large enough effect in the repeat runs; an effect the other way counts as inactive or inconclusive; note: potency is the fitted concentration of half-maximal effect; nearly all actives have a fitted effect of over 55% in size)
Cytochrome P450 2D6 (Homo sapiens), sequence (P10635 whole entry, looked up): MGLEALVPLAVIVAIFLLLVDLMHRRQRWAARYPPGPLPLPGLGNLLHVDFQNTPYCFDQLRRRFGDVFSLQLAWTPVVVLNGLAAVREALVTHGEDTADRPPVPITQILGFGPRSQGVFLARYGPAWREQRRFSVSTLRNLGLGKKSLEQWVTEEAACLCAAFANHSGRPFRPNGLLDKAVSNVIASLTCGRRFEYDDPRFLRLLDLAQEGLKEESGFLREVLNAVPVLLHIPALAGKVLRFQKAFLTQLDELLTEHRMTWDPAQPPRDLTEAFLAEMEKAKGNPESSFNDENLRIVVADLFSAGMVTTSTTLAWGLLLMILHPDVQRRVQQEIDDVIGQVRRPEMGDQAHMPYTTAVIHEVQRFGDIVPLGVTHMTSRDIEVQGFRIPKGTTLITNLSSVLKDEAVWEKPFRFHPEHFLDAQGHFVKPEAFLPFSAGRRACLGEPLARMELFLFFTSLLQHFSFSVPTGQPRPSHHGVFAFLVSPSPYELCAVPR
How it was run: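 P450-Glo CYP2D6 system: proluciferin substrate converted by enzyme to luciferin, read by luminescence proportional to activity. Enzyme-substrate mix with compound 10 min at room temperature, then NADPH regeneration 1 h before detection reagent.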

[21] = Primary qHTS for inhibitors of nuclear receptor binding SET domain protein 2 (NSD2) in an isogenic RCH-ACV NSD2 p.E1099K mutant (9B) (AID 1645876); note: nearly all actives have a fitted effect of over 70% in size; note: potency is the fitted concentration of half-maximal effect
[22] = Primary qHTS for inhibitors of nuclear receptor binding SET domain protein 2 (NSD2) in an RCH-ACV wild type WT cells (2C) (AID 1645877); note: nearly all actives have a fitted effect of over 70% in size; note: potency is the fitted concentration of half-maximal effect
[23] = NCATS anti-infectives library activity on HEK293 viability as a counter-qHTS vs the C. elegans viability qHTS (AID 1745854); note: % is set by controls: 0 for no effect and ±100 for the full control effect
How it was run: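 CellTiter-Glo luminescence, read on a CCD imager, scored viability of HEK293 cells after 24 hr compound exposure at 37C. Library tested in several concentrations, 1:5 steps, up to 41.7 uM; digitonin served as control.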

[24] = NCATS anti-infectives library activity on the primary C. elegans qHTS viability assay (AID 1745855; calls by dose curve)
How it was run: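 Titration-based screen in worms: eggs hatched overnight in M9, L1 larvae fed TOP10 capsules in S medium with compound, incubated 21 °C for 7 days; fluorescent objects gated by size and intensity at days 0, 3 and 7.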

[25] = molecular target: Glutathione peroxidase 1 (Homo sapiens) (UniProt P07203); test: Primary qHTS Assay for Inhibitors of Recombinant Selenoprotein Glutathione Peroxidase 1 (GPX1) (AID 1845191); note: nearly all actives have a fitted effect of over 65% in size; note: potency is the fitted concentration of half-maximal effect
Glutathione peroxidase 1 (Homo sapiens), sequence (P07203 whole entry, looked up): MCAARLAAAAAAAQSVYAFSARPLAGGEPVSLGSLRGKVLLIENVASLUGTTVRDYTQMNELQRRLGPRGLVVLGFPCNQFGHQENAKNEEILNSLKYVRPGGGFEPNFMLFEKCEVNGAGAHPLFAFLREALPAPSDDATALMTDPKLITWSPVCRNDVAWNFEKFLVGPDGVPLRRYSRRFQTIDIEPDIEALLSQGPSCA
How it was run: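 NADPH consumption tracked by fluorescence at 340/450 nm between t=0 and t=15 min, room temperature. Final mix: 10 nM GPX1, 100 nM glutathione reductase, 1 mM GSH, 0.5 mM NADPH, 0.5 mM cumene hydroperoxide, 0.01% BSA; 30 min compound–enzyme preincubation.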

[26] = molecular target: Phospholipid hydroperoxide glutathione peroxidase GPX4 (Homo sapiens) (UniProt P36969); test: Primary qHTS Assay for Inhibitors of Recombinant Selenoprotein Glutathione Peroxidase 4 (GPX4) (AID 1845192); conditions: outcome: dose series up to 50 µM unless noted; note: % is set by controls: 0 for no effect and ±100 for the full control effect; nearly all actives have a fitted effect of over 65% in size
Phospholipid hydroperoxide glutathione peroxidase GPX4 (Homo sapiens), sequence (P36969 whole entry, looked up): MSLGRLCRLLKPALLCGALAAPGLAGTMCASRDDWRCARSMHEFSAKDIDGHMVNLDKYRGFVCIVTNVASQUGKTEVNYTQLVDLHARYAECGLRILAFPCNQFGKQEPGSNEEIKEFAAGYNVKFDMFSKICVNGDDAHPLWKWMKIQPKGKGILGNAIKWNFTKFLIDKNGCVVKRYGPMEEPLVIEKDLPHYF
How it was run: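 NADPH consumption followed by fluorescence at 340/450 nm, t=0 and after 15 min at room temperature. Reaction started with cumene hydroperoxide (0.5 mM final) after 30 min compound–GPX4 preincubation; final 200 nM GPX4, 100 nM GR, 1 mM GSH, 0.5 mM NADPH.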

[27] = qHTS drug screen for cell cycle checkpoint inhibitors in PARPi-resistant BRCA-mutant ovarian cancer cell lines. (AID 1963452; calls by dose curve); conditions: PEO1/OlaR viability, CellTiter-Glo luminescence, 96 h, stronger effect = lower value
How it was run: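 PEO1, PEO4 and PEO1/OlaR ovarian cancer cells, 600 per well, exposed 96 h at 37C to a dilution series. Viability read by CellTiter-Glo luminescence, normalized to DMSO and empty wells; activity summarized as Z-AUC.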

[28] = P-glycoprotein substrates identified in KB-8-5-11 adenocarcinoma cell line, qHTS therapeutic library screen (AID 1346987); note: nearly all actives have a fitted effect of over 65% in size; note: potency is the fitted concentration of half-maximal effect
How it was run: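 In this qHTS, P-gp-rich KB-8-5-11 cells received library compounds across a concentration range. Viability was quantified by luminescence after 72 h at 37 degree C.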

O=S(=O)(NCCNC/C=C/c1ccc(Br)cc1)c1cccc2cnccc12
0.757: Z-AUC ([27]; measured here: PEO4 Z-AUC)
1.26: Z-AUC ([27]; measured here: PEO1 parental Z-AUC)
inactive: activity change, negative = inhibition ([1]; at 57.5 µM (top of the series)) -23.6% | Potency [2] | Potency [3] | Potency [4] | Potency [10] | Potency [11] | Potency [12] | outcome [13] | outcome [14] | outcome [15] | Potency [17] | Potency [18] | Potency [19] | outcome [23] | Potency [24] | Potency [25] | Potency [26] | Z-AUC [27] 0.684
-49.7%: max response ([1]; measured here: lipid channel max response)
active: Potency [5] 8.91 µM | Potency [6] 12.6 µM | Potency [7] 11.2 µM | Potency [8] 8.91 µM | Potency [9] 5.01 µM | Potency [16] 2.82 µM | Potency [20] 4.77 µM | Potency [21] 16.6 µM | Potency [22] 14.8 µM
-29.8%: max response ([1]; measured here: cell count channel max response)

CN(C)CCCNc1c2ccccc2nc2c1[nH]c1ccccc12
active: Potency [17] 1.84 µM | Potency [28] 2.31 µM | Potency [21] 1.84 µM | Potency [22] 2.06 µM | Potency [25] 22.7 µM

CSc1nc(N)cc(Oc2ccc(-c3nc(Nc4cccc(C(F)(F)F)c4)n[nH]3)cc2)n1
active: Potency [17] 4.61 µM | Potency [28] 5.8 µM | Potency [21] 1.64 µM | Potency [22] 1.3 µM
inactive: Potency [25]

COc1ccc2cc1Oc1ccc(cc1)CC1c3cc(c(OC)cc3CCN1C)Oc1c(OC)c(OC)c(OC)c3c1C(C2)N(C)CC3 (stereo unspecified)
inactive: Potency [17] | Potency [28] | Potency [21] | Potency [22] | Potency [25]

Cc1c(-c2ccnc(Nc3cc(Br)cc(C(F)(F)F)c3)n2)sc(=O)n1C
inactive: Potency [17] | Potency [28] | Potency [25]
active: Potency [21] 5.8 µM | Potency [22] 4.11 µM
